Measured values taken from PMC11995724, “Antibiotic target discovery by integrated phenotypic and activity-based profiling of electrophilic fragments” (Cell chemical biology, 2025).
Hit rate of the full screen: of about 3,200 compounds, about 75 (2%) showed an effect of 50% or more. The list comes from a sample in which strong results are over-represented; it also holds similar structures and randomly drawn compounds.

Test system: T1, S. aureus MSSA476
T1 construct: MSSA476
Set-up: species or system S. aureus MSSA476 (TSB) or V. cholerae SAD30 (LB); 384-well bacterial growth screen at 25 uM, OD600 relative to DMSO control
Settings: relative growth, OD600, TSB; 25 µM; inhibitor

Structure (SMILES)	% of control remaining [%]
COc1ccc(-c2csc(NC(=O)CCl)n2)cc1 [4-N06, 2-chloro-N-[4-(4-methoxyphenyl)-1,3-thiazol-2-yl]acetamide]	111.291
CCOC(=O)c1ccc(NC(=O)CCl)cc1 [4-E17, ethyl 4-(2-chloroacetamido)benzoate]	118.152
N#CC(C(=O)CCl)=C1Nc2ccccc2S1 [10-J04, 4-chloro-2-(2,3-dihydro-1,3-benzothiazol-2-ylidene)-3-oxobutanenitrile]	43.75
CCN1C(=O)CC[C@H](CNC(=O)C(C)Cl)[C@H]1c1cnn(C)c1 (mixture of isomers) [6-L13, rac-2-chloro-N-{[(2R,3S)-1-ethyl-2-(1-methyl-1H-pyrazol-4-yl)-6-oxopiperidin-3-yl]methyl}propanamide]	89.122
CC(C)N(c1ccccc1)c1ccc(NC(=O)CCl)cc1 [6-I17, 2-chloro-N-{4-[phenyl(propan-2-yl)amino]phenyl}acetamide]	116.78
C=CC(=O)NCC1(S(=O)(=O)CC)CC1 [3-O13, N-{[1-(ethanesulfonyl)cyclopropyl]methyl}prop-2-enamide]	91.2495
C=CC(=O)N1CCc2c(nnn2CCOC)C1 [1-N05, 1-[1-(2-methoxyethyl)-1H,4H,5H,6H,7H-[1,2,3]triazolo[4,5-c]pyridin-5-yl]prop-2-en-1-one]	84.7473
O=C(CCl)NCc1cc([N+](=O)[O-])ccc1O [4-A05, 2-chloro-N-[(2-hydroxy-5-nitrophenyl)methyl]acetamide]	92.6155
C=CC(=O)N(C)c1ccccc1C(=O)NC [2-O18, N-methyl-2-(N-methylprop-2-enamido)benzamide]	115.231
C=CC(=O)N(C)CC(=O)Nc1ccc(N2C[C@@H](C)O[C@@H](C)C2)cc1 [3-H08, N-[({4-[(2R,6S)-2,6-dimethylmorpholin-4-yl]phenyl}carbamoyl)methyl]-N-methylprop-2-enamide]	117.719
Cn1c(=O)oc2cc(C(=O)CCl)ccc21 [10-F07, 6-(2-chloroacetyl)-3-methyl-2,3-dihydro-1,3-benzoxazol-2-one]	93.125
Cc1cc(C(=O)CCl)c(C)n1-c1ccc(C(F)(F)F)cc1 [10-J14, 2-chloro-1-{2,5-dimethyl-1-[4-(trifluoromethyl)phenyl]-1H-pyrrol-3-yl}ethan-1-one]	0
N#Cc1ccc(N2C(=O)C=CC2=O)cc1 [10-B09, 4-(2,5-dioxo-2,5-dihydro-1H-pyrrol-1-yl)benzonitrile]	133.438
CC(Cl)C(=O)NCc1nn(-c2ccccc2)c2c1CCC2 (centres unmarked) [7-P05, 2-chloro-N-({1-phenyl-1H,4H,5H,6H-cyclopenta[c]pyrazol-3-yl}methyl)propanamide]	91.9937
O=C1C=CC(=O)N1c1ccccc1Sc1ccccc1 [10-K12, 1-[2-(phenylsulfanyl)phenyl]-2,5-dihydro-1H-pyrrole-2,5-dione]	129.063
COc1ccc(C2=NN(C(=O)CCl)C(c3cccc(F)c3)C2)cc1 (centres unmarked) [6-P04, 2-chloro-1-[5-(3-fluorophenyl)-3-(4-methoxyphenyl)-4,5-dihydro-1H-pyrazol-1-yl]ethan-1-one]	145.463
COCC(NC(=O)C(C)Cl)c1ccccn1 (centres unmarked) [6-B13, 2-chloro-N-[2-methoxy-1-(pyridin-2-yl)ethyl]propanamide]	95.6098
CC(Cl)C(=O)N1CCCN(C(=O)c2cc(Cl)cn2C)CC1 (centres unmarked) [7-N07, 2-chloro-1-[4-(4-chloro-1-methyl-1H-pyrrole-2-carbonyl)-1,4-diazepan-1-yl]propan-1-one]	91.6797
N#CC(C(=O)CCl)=C1NC2=C(CCc3ccccc32)S1 [10-N10, 4-chloro-2-{1H,2H,4H,5H-naphtho[1,2-d][1,3]thiazol-2-ylidene}-3-oxobutanenitrile]	59.6875
O=C1C=CC(=O)N1c1ccc(F)cc1 [10-M10, 1-(4-fluorophenyl)-2,5-dihydro-1H-pyrrole-2,5-dione]	118.75
CCCC(=O)Nc1ccc(C(=O)C(C)Cl)cc1 (centres unmarked) [10-O06, N-[4-(2-chloropropanoyl)phenyl]butanamide]	121.875
N#CC(=Cc1ccc(C(F)(F)F)cc1)C(=O)Nc1ccccc1 [9-I04, 2-cyano-N-phenyl-3-[4-(trifluoromethyl)phenyl]prop-2-enamide]	99.7753
CC(O)=C(C#N)C(=O)Nc1ccc(C(F)(F)F)cc1 [9-A05, 2-cyano-3-hydroxy-N-[4-(trifluoromethyl)phenyl]but-2-enamide]	71.6105
CC(C)OC(=O)c1ccc(NC(=O)C(C)Cl)cc1 (centres unmarked) [4-K08, propan-2-yl 4-(2-chloropropanamido)benzoate]	110.148

Structure (SMILES)	% of control remaining [%]
O=C(CCl)NSc1ccc([N+](=O)[O-])cc1 [4-P13, 2-chloro-N-[(4-nitrophenyl)sulfanyl]acetamide]	1.906
CC(C)CC(=O)Nc1ccc(C(=O)CCl)cc1 [10-N06, N-[4-(2-chloroacetyl)phenyl]-3-methylbutanamide]	1.25
Cc1ccccc1NC(=O)C(C#N)=Cc1ccc2c(c1)OCCO2 [8-J03, 2-cyano-3-(2,3-dihydro-1,4-benzodioxin-6-yl)-N-(2-methylphenyl)prop-2-enamide]	129.461
O=C(CCl)c1ccc(C(F)(F)F)cc1 [10-B10, 2-chloro-1-[4-(trifluoromethyl)phenyl]ethan-1-one]	135.938
CCc1ccc(C(=O)CCl)cc1 [10-F18, 2-chloro-1-(4-ethylphenyl)ethan-1-one]	102.188
CC(NC(=O)CCl)c1cn(-c2ccccc2)nn1 (centres unmarked) [5-O06, 2-chloro-N-[1-(1-phenyl-1H-1,2,3-triazol-4-yl)ethyl]acetamide]	91.0747
N#CC(=Cc1cnc2ccc(C#N)cn12)C(=O)Nc1ccc(F)cc1 [9-E20, 2-cyano-3-{6-cyanoimidazo[1,2-a]pyridin-3-yl}-N-(4-fluorophenyl)prop-2-enamide]	103.67
N#CC(=Cc1cccc(F)c1)C(=O)Nc1cc(Cl)ccc1Cl [9-P03, 2-cyano-N-(2,5-dichlorophenyl)-3-(3-fluorophenyl)prop-2-enamide]	107.865
N#CC(=Cc1ccc([N+](=O)[O-])o1)C(=O)NCc1ccco1 [8-I17, 2-cyano-N-[(furan-2-yl)methyl]-3-(5-nitrofuran-2-yl)prop-2-enamide]	-0.6639
O=C(CCl)N(Cc1ccccc1)c1ccccc1 [4-G13, N-benzyl-2-chloro-N-phenylacetamide]	77.7513
CCOc1ccc(C(=O)CCl)cc1 [10-F12, 2-chloro-1-(4-ethoxyphenyl)ethan-1-one]	0.3125
CS(=O)(=O)Nc1ccc(C(=O)CCl)cc1 [10-D19, N-[4-(2-chloroacetyl)phenyl]methanesulfonamide]	28.125
C=CC(=O)N(CC)Cc1cn(C)nn1 [2-O09, N-ethyl-N-[(1-methyl-1H-1,2,3-triazol-4-yl)methyl]prop-2-enamide]	106.527
CC(Cl)C(=O)N1CCN(C(C)c2cccc(C#N)c2)CC1 (centres unmarked) [7-P22, 3-{1-[4-(2-chloropropanoyl)piperazin-1-yl]ethyl}benzonitrile]	115.542
CC(Cl)C(=O)NC(C)c1ccc(C(F)(F)F)nc1Cl (centres unmarked) [7-G09, 2-chloro-N-{1-[2-chloro-6-(trifluoromethyl)pyridin-3-yl]ethyl}propanamide]	111.774
NC(=O)COc1ccc(C(=O)CCl)cc1 [10-M07, 2-[4-(2-chloroacetyl)phenoxy]acetamide]	111.563
CCc1ccccc1NC(=O)CN(C)C(=O)C(C)Cl (centres unmarked) [4-P05, 2-chloro-N-{[(2-ethylphenyl)carbamoyl]methyl}-N-methylpropanamide]	90.7099
Cc1ccc(-n2c(C)cc(C(=O)CCl)c2C)cc1F [10-C06, 2-chloro-1-[1-(3-fluoro-4-methylphenyl)-2,5-dimethyl-1H-pyrrol-3-yl]ethan-1-one]	-0.3125
CC(=O)NCCc1cc(C(=O)CCl)ccc1F [10-O05, N-{2-[5-(2-chloroacetyl)-2-fluorophenyl]ethyl}acetamide]	128.438
CC(C)Oc1ccccc1C=C(C#N)C(=O)Nc1ccc(Cl)cc1 [9-L20, N-(4-chlorophenyl)-2-cyano-3-[2-(propan-2-yloxy)phenyl]prop-2-enamide]	108.464
CN(C)c1ccc(C=C(C#N)C(=O)N2CCC2)cc1 [9-A14, 2-(azetidine-1-carbonyl)-3-[4-(dimethylamino)phenyl]prop-2-enenitrile]	86.8914
N#CC(=Cc1ccccc1)C(=O)NC1CCCCCCC1 [8-G17, 2-cyano-N-cyclooctyl-3-phenylprop-2-enamide]	98.9212
CC(C)C(=O)Nc1ccc(C(=O)C(C)Cl)cc1 (centres unmarked) [10-E08, N-[4-(2-chloropropanoyl)phenyl]-2-methylpropanamide]	106.875
